# Reference: ChEMBL document CHEMBL4513216, “Probing the Open Global Health Chemical Diversity Library for Multistage-Active Starting Points for Next-Generation Antimalarials” (ACS Infect Dis, 2020)
# In all, about 69,000 compounds went through this assay and about 8,600 (12%) showed an effect of 50% or more. Many of the other results were omitted from the sample, so strong results are more common in it than they were.
# Test system: Plasmodium berghei
# Assay: Screen against P. berghei liver stage (PbLuc), transformed with Luciferase, at 10uM
# Type: functional, HepG2
# Settings: tested at 10 uM
row,SMILES,INHIBITION
1,CCSc1ccc(NC(=O)N2CCCC2c2ccncc2)cn1 (stereo not given),35.2%
2,Cc1ccc(CN2CC[C@H]3[C@H]2CCN3S(=O)(=O)C2CC2)s1,13.7%
3,O=C(COc1cccc(F)c1)N1C[C@@H](O)[C@H](N2CCCC2)C1,53.5%
4,O=C(NCCN1CCOCC1)c1cnc(-c2ccccc2F)s1,41.6%
5,O=C(NCCNC(=O)c1ccc(Cl)cc1)NCCn1cccc1,-11.9%
6,O=C(NCCN1CCOCC1)c1ccnn1-c1ccc2ccccn12,94%
7,O=C(Nc1ccccc1-c1cccs1)N1CCOCC1,-11.6%
8,Cc1ccc(C2CSCCN2CCS(C)(=O)=O)cc1 (stereo not given),34%
9,CCS(=O)(=O)CCCOc1nc(-c2ccccc2Cl)no1,50%
10,COCCN1C(=O)CCC12CCC(NC(=O)c1cnccn1)CC2 (stereo not given),-14.7%
11,CNC(=O)N1C[C@H]2N(c3ncccn3)CCC[C@@]2(C(=O)NCC2CC2)C1,17.7%
12,Cc1nccn1CC(=O)N1CC(Cc2nccc3ccn(C)c23)C1,34%
13,O=C(Cc1ccccn1)N1CCN(C(=O)CC2CCCC2)CC1,3.73%
14,CC(C)(C)OC(=O)N1CCN(c2cccnc2)CC1C(=O)O (stereo not given),20.2%
15,Cc1nn(C)c(Cl)c1C1CCCN1C(=O)c1ccc(O)nc1 (stereo not given),48.1%
16,Cn1cnc(S(=O)(=O)N2CCN(Cc3ccco3)CC2)c1Cl,32.7%
17,CCn1cc(S(=O)(=O)N2CCN(C(=O)c3cc(Br)cs3)CC2)c(C)n1,38.3%
18,COc1cc(Oc2ccc(C#N)cn2)ccc1CN1CCCC1,82.9%
19,CCN(CC)c1ncnc2c1CCN(C(=O)Cc1ccccn1)CC2,-49.6%
20,CCc1cnc(C)nc1N1CCC(Cc2cccc(C(=O)O)c2)C1 (stereo not given),47.2%
21,COc1ccc(C(=O)CCc2nc(C3CC3)no2)cc1F,-19.1%
22,CCn1ccnc1CN1CCN(CCCS(C)(=O)=O)CC1C (stereo not given),8.31%

row,SMILES,INHIBITION
1,Cc1cc(CC(=O)NC2CCCN(c3ccccc3Cl)C2=O)n[nH]1 (stereo not given),8.44%
2,Cc1nc(CN2C(=O)C[C@@H]3[C@@H]2CCN3CC2CCOCC2)cs1,-5.08%
3,Cn1ccc(C(=O)NCC2(O)CCN(c3cnccn3)C2)n1 (stereo not given),16.95%
4,N#Cc1ccc(C(=O)N2CCCSCC2CN2CCCC2)cc1 (stereo not given),40.8%
5,CN(CC(=O)Nc1nc2c(s1)CCCCCC2)C(=O)c1ccco1,74.4%
6,CCCNC(=O)CNc1ccc2c(c1)N(C(=O)OC(C)(C)C)CCC2,87.2%
7,COCCn1ccnc1C1CCN(C(=O)CSc2nnc(C)o2)CC1,7.24%
8,Cc1cc(C)n(CCN2CCOC(CNc3cccnn3)C2)n1 (stereo not given),-39.7%
9,CCC[C@@H]1CN(Cc2ccc(N(C)C)nc2)C[C@H]1N(C)C,36.5%
10,COc1ccc(F)cc1C(=O)N1CCCC(CNS(C)(=O)=O)C1 (stereo not given),-38.7%
11,Cc1ccc(CN(CCN(C)C)C(=O)Nc2cc(C(N)=O)ccc2C)s1,19.2%
12,Cc1c[nH]nc1C1CCCN(C(=O)Cn2cccn2)C1 (stereo not given),2.71%
13,CCOc1ccccc1C(=O)NC(CC(=O)O)c1cccs1 (stereo not given),13.3%
14,Cn1c(CN2CCCc3cc(F)cc(F)c32)cc(=O)n(C)c1=O,12.8%
15,Cc1ccc2c(c1)c(C)cc(=O)n2CC(=O)O,10.775%
16,Cc1noc(C(C)N2CCN(c3ncnc4sccc34)CC2)n1 (stereo not given),68.8%
17,CCCN(Cc1cccnc1)C1CC(C)(C)NC(C)(C)C1,10%
18,O=C(NC1CC1)C(c1ccccc1)N1CCn2c(nnc2C2CC2)C1 (stereo not given),6.05%
19,O=C(Nc1ccc(-n2cccn2)cc1)N1C[C@H](O)[C@@H](N2CCOCC2)C1,44.3%
20,OC(CNCCn1cccn1)c1ccc(Br)cc1 (stereo not given),25.6%
21,NCc1cn(CC2CCCN(C(=O)CC3=CCCCC3)C2)nn1 (stereo not given),58.5%
22,CC1N(CC2CC2)C(=O)COC12CCN(Cc1nccs1)CC2 (stereo not given),31.8%

row,SMILES,INHIBITION
1,CN(C)CCOC[C@H]1CC[C@H]2[C@H](CCN2C(=O)c2ccoc2)O1,34.6%
2,CNC(=O)c1ccc(CNC(=O)c2ccc(Cl)cc2F)cc1,-8.675%
3,O=C(c1cccc(NCc2cccc(F)c2)c1)N1CCC(O)CC1,-39.4%
4,COCCC1(CO)CCCN(C(=O)CCC(F)(F)F)C1 (stereo not given),-1.49%
5,CC(=O)N1CCC2(CCN(C(=O)c3cccc(C(F)(F)F)c3)CC2)C1,63.7%
6,Cc1cc(C)c(C(=O)N2CCOCC2c2c(C)n[nH]c2C)o1 (stereo not given),-8.4%
7,O=c1ccc2c([nH]1)CCC(NCc1ccc(F)cc1)C2 (stereo not given),45.1%
8,Cc1cc(N2CCCN(C(=O)Cc3cc(F)cc(F)c3)CC2)ccn1,28.7%
9,CCC(CC)NCC(C)Oc1cccnc1 (stereo not given),54.6%
10,O=C1CCCN1Cc1nnc2n1CCN(Cc1ccoc1)CC2,33.2%
11,Cc1ccc(CNC(=O)N2CCOCC2C2CC2)cc1F (stereo not given),49.3%
12,CCC(=O)Nc1cccc(OCC(=O)N(C)Cc2nccn2CC)c1,66.1%
13,c1csc(CN2CCc3c(CNc4nncs4)cncc3C2)c1,42.7%
14,CCN(CCO)C[C@@H]1CN(c2cccc(C(F)(F)F)n2)C[C@@H]1CO,3.13%
15,CCN(CC)Cc1ccc(C(=O)N2CCN(CC(C)O)CC2)o1 (stereo not given),21.5%
16,Cc1cc(Nc2nc(C)cc(C)n2)cc(C2CCCN2)n1 (stereo not given),49.2%
17,CCc1nc(CN2CCCN(C(=O)Cc3cccs3)CC2)cs1,55.1%
18,CCS(=O)(=O)N(C)CC(=O)Nc1ccc(Br)cn1,6.81%
19,Cc1occc1C(=O)N1CC[C@H]2C[C@@H](c3nnc(C4CC4)o3)O[C@@H]2C1,68.4%
20,CCCNC(=O)C1CCN(Cc2csc(CC)n2)CC1,15.3%
21,O=C(NC1CCN(c2ccccc2OC(F)F)C1)c1c[nH]nn1 (stereo not given),-39.7%
